Data: PubChem BioAssay AID2241 (Broad Institute, 2010)
The campaign covered roughly 21,000 compounds. About 110 (0.52%) were called active. This is one part of a sample in which actives are shown more often than they occur.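 The calls were made as follows: active = most replicate scores above 10, or exactly half above 10 with mean activity above 10; inconclusive = mean activity below 10 while half the replicates exceed 10; inactive = most replicate scores below 10.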

Assay: caspase activation in A1-primed MEFs – cell-based, CaspaseGlo luminescence, A1 inhibitor project, primary screen (AID 2241);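 also: effector caspase 3 and 7 activity cleaving a DEVD luciferin substrate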
Conditions: MEF A1-2A-BIM cells, caspase-Glo luminescence, 3 h; stronger effect = higher value; percent of clofoctol signal, DMSO as zero; concentration not given here

Row | Structure (SMILES) | caspase activation
1 | CN(c1ncnc2c1cnn2-c1ccc(Cl)cc1)C1CCCCC1 | -2.01% (inactive)
2 | COc1cc(SC)ccc1C(=O)N(C)c1ccccc1 | -0.443% (inactive)
3 | C[C@H](CO)N1C[C@H](C)[C@@H](CN(C)Cc2ccccc2)Oc2ccc(NC(=O)Nc3ccc4c(c3)OCO4)cc2C1=O | 0.17% (inactive)
4 | C[C@@H]1CN([C@@H](C)CO)C(=O)c2cc(NS(=O)(=O)c3ccccc3)ccc2O[C@H]1CN(C)CC1CC1 | -0.166% (inactive)
5 | CN(CCOC(=O)C1c2ccccc2Oc2ccccc21)Cc1ccccc1 | 1.21% (inactive)
6 | O=C(Nc1ccccc1)Nc1ccc(C2SCCS2)cc1 | -6.29% (inactive)
7 | COc1cc(C=Nc2ccc(Cl)cc2)ccc1OC(=O)/C=C/c1cccs1 | -0.187% (inactive)
8 | Cc1nc2ccccn2c1-c1ccnc(SCC(=O)c2ccc(Cl)cc2)n1 | 2.75% (inactive)
9 | O=C(CC1SC(=NC2CC3C=CC2C3)NC1=O)Nc1ccccc1Cl (stereo not drawn) | 0.103% (inactive)
10 | C[C@@H]1CN([C@@H](C)CO)C(=O)c2cc(NC(=O)Nc3ccc(F)cc3)ccc2O[C@H]1CN(C)CC1CCCCC1 | 0.271% (inactive)
11 | CCC(=O)Nc1ccccc1C(=O)Nc1ccccc1 | 0.303% (inactive)
12 | C=CCn1c(SC)nnc1-c1ccc(OC)c(OC)c1 | 0.905% (inactive)
13 | CC(=O)Nc1ccc(S(=O)(=O)CCO)cc1 | 2.64% (inactive)
14 | Cc1nn(C(C)C(=O)NC2CCCCCC2)c(=O)c2cc3occc3n12 (stereo not drawn) | 0.379% (inactive)
15 | O=C(Nc1ccc(S(=O)(=O)Nc2nccs2)cc1)N1c2ccccc2Sc2ccccc21 | 0.0197% (inactive)
16 | C[C@@H]1CN([C@@H](C)CO)C(=O)c2cc(NC(=O)Cc3ccccc3)ccc2O[C@@H]1CN(C)S(=O)(=O)c1ccccc1 | 0.193% (inactive)
17 | Cc1cc(C)c(N=c2scc(C)n2Cc2ccccc2)c(C)c1 | 0.564% (inactive)
18 | Cc1ccc(S(=O)(=O)Nc2ccc3oc(C)c(C(=O)NN)c3c2)cc1 | 0.426% (inactive)
19 | O=C(Nc1cccc(-c2nc3ccccc3o2)c1)c1ccc(Br)cc1 | 14.9% (active)
20 | CCC(CC)NC(=O)C1c2ccccc2Oc2ccccc21 | 0.418% (inactive)
21 | O=C(NCc1ccc2c(c1)OCO2)c1ccc(Cl)cc1 | -0.323% (inactive)
22 | CCSc1ccc2nnc(CCNC(=O)c3ccccc3)n2n1 | 0.0984% (inactive)
23 | Cc1ccc(-n2c(C)nc3sc4c(c3c2=O)CCC4)cc1 | 0.54% (inactive)
24 | Cc1noc(C)c1S(=O)(=O)Nc1ccc2c(c1)C(=O)N([C@@H](C)CO)C[C@H](C)[C@H](CN(C)C(=O)Nc1ccc(C(F)(F)F)cc1)O2 | -0.257% (inactive)
25 | CCC(C)NC(=O)Nc1ccc(C)c(Cl)c1 (stereo not drawn) | -1.99% (inactive)
26 | CC(C)NC(=O)N(C)C[C@H]1Oc2ccc(N(C)C)cc2C(=O)N([C@@H](C)CO)C[C@H]1C | 0.193% (inactive)
27 | FC(F)(F)c1ccnc(Oc2ccc(C3=NCCS3)cc2)c1 | -5.95% (inactive)

Row | Structure (SMILES) | caspase activation
28 | COc1ccc(NC(=O)Nc2ccc3c(c2)C(=O)N([C@@H](C)CO)C[C@H](C)[C@@H](CN(C)C(=O)NC2CCCCC2)O3)cc1 | -0.437% (inactive)
29 | CCc1ccc(NC(=O)CN(C)S(=O)(=O)c2cc(Br)cnc2N)cc1 | -0.325% (inactive)
30 | CCOc1ccc2c(c1)sc(=NC(=O)c1cc3ccccc3cc1OC)n2C | 1.85% (inactive)
31 | Cc1noc(C)c1NC(=O)Nc1ccc2c(c1)C(=O)N([C@@H](C)CO)C[C@@H](C)[C@H](CN(C)Cc1ccc(C(F)(F)F)cc1)O2 | -0.666% (inactive)
32 | COc1ccc(CCn2c(C)nc(=O)c(-c3ccccc3)c2C)cc1OC | 0.553% (inactive)
33 | C[C@@H]1CN([C@H](C)CO)C(=O)c2cc(NC(=O)Cc3cn(C)c4ccccc34)ccc2O[C@@H]1CN(C)S(=O)(=O)c1cccs1 | -0.00537% (inactive)
34 | COc1ccc(N/C(N)=N/c2nc(CSc3nc4ccccc4s3)cc(=O)[nH]2)cc1 | -0.646% (inactive)
35 | CCOC(=O)c1cc(CC)sc1/N=C/C1C(=O)c2ccccc2C1=O | 0.959% (inactive)
36 | Cc1noc(C)c1NC(=O)N(C)C[C@H]1Oc2ccc(NS(=O)(=O)c3ccc(F)cc3)cc2C(=O)N([C@@H](C)CO)C[C@H]1C | 0.124% (inactive)
37 | COc1ccc(OC)c2c(C)cc(=O)[nH]c12 | 0.675% (inactive)
38 | O=C(c1cccc(Cl)c1)N(Cc1ccccc1)Cc1ccccc1 | -0.527% (inactive)
39 | COc1ccc(OC(=O)c2csc(Cc3c(Cl)cccc3Cl)n2)cc1 | 1.94% (inactive)
40 | Cc1ccc(-n2c(C)cc(C=C3C(=O)c4ccccc4C3=O)c2C)cc1 | -6.47% (inactive)
41 | O=C(COc1cccc(NC(=O)c2ccccc2)c1)NCCOc1ccccc1 | -0.0599% (inactive)
42 | C[C@H](CO)N1C[C@H](C)[C@H](CN(C)S(C)(=O)=O)Oc2ccc(NC(=O)CCCN(C)C)cc2C1=O | 0.894% (inactive)
43 | C/C=C(/C)C(=O)O[C@H]1CC(C)(C)C[C@H]2C3=CCC4[C@@]5(C)CC[C@H](O[C@@H]6O[C@H](C(=O)O)[C@@H](O[C@@H]7O[C@H](CO)[C@H](O)[C@H](O)[C@H]7O[C@@H]7O[C@H](CO)[C@@H](O)[C@H](O)[C@H]7O)[C@H](O)[C@H]6O[C@@H]6O[C@@H](C)[C@H](O)[C@@H](O)[C@H]6O)C(C)(C)C5CC[C@@]4(C)[C@]3(C)[C@@H](O)[C@@H](O)[C@@]12CO (stereo partly drawn) | -2.44% (inactive)
44 | COc1cc(C2c3c(cc(OC)c(O)c3OC)CC(CO[C@@H]3O[C@H](CO)[C@@H](O)[C@H](O)[C@H]3O)C2CO)cc(OC)c1O (stereo partly drawn) | -0.412% (inactive)
45 | NC(=O)c1nnc2cc(-c3ccccc3)nn2c1N | -5.53% (inactive)
46 | COc1cccc(NC(=O)c2cc3c(s2)-c2c(C)cccc2OC3)c1 | -5.23% (inactive)
47 | O=C(Cc1ccccc1)N1CCCc2ccccc21 | 1.12% (inactive)
48 | Cc1ccc(C(=O)NC(NCc2ccco2)(C(F)(F)F)C(F)(F)F)cc1 | -0.256% (inactive)
49 | COc1ccc(CN(C)C[C@@H]2Oc3ccc(NC(=O)Nc4cccc5ccccc45)cc3C(=O)N([C@H](C)CO)C[C@H]2C)cc1 | -0.083% (inactive)
50 | CCOC(=O)c1cc(-c2ccccc2)n(-c2ccccc2C)n1 | -0.391% (inactive)
51 | CC1CCC(C(C)C)C(=O)/C1=C\c1ccc(NC(=O)CCC(=O)O)cc1 (stereo not drawn) | -1.52% (inactive)
52 | Fc1cc(F)cc(NC(=S)NCCN(C2CCCCC2)C2CCCC2)c1 | -0.0874% (inactive)
53 | Cc1ccc(-c2nc(Nc3ccccc3F)sc2C)cc1 | -0.917% (inactive)
